According to PubChem BioAssay (EPA / NIEHS):
Values joined by “and” are separate entries in the source; they are usually repeats but may differ in a detail not shown here. Equal entries are not always repeated. Inconclusive results are not listed. Some structures have more than one record in an assay (separate samples or runs), and their calls can disagree. Active and inactive are the calls of the source. Rule for the calls, unless noted: active = hit-call score of the fitted dose curve at least 0.9, where 1 is the maximum; inactive = score below 0.9.

Legend:
[1] = read-out: Matrix Metallopeptidase 9 (MMP9), MMP9 (gene 4318); assay: BSK_BE3C_MMP9: BioMAP Diversity Plus: BE3C Assay for Matrix Metallopeptidase 9 (MMP9) Biomarker Activity (AID 2284283); conditions: primary human bronchial epithelial cells
Summary of the method: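 Human primary bronchial epithelial cells exposed 24 h to compound. MMP9 quantified by ELISA. SRB total-protein staining of parallel cultures assesses cytotoxicity. Positive-direction fit relative to DMSO.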

[2] = read-out: Plasminogen activator inhibitor-1 (PAI1), SERPINE1 (gene 5054); assay: BSK_CASM3C_PAI1: BioMAP Diversity Plus: CASM3C Assay for Plasminogen activator inhibitor-1 (PAI1) Biomarker Activity (AID 2284284); conditions: primary human coronary artery smooth muscle cells;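 note: PAI-1 protein level measured by ELISA 24 h after dosing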
[3] = read-out: Monocyte Chemoattractant Protein-1 (MCP1), CCL2 (gene 6347); assay: BSK_hDFCGF_MCP1: BioMAP Diversity Plus: hDFCGF Assay for Monocyte Chemoattractant Protein-1 (MCP1) Biomarker Activity (AID 2284285); conditions: primary human foreskin fibroblasts
Summary of the method: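 MCP-1 ELISA readout was taken 24 hours after dosing primary human dermal fibroblasts in the hDFCGF system, with DMSO as baseline. Parallel sulforhodamine B staining of total protein tracked overt cytotoxicity.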

[4] = read-out: Intercellular Adhesion Molecule 1 (ICAM1), ICAM1 (gene 3383); assay: BSK_hDFCGF_ICAM1: BioMAP Diversity Plus: hDFCGF Assay for Intercellular Adhesion Molecule 1 (ICAM1) Biomarker Activity (AID 2284287); conditions: primary human foreskin fibroblasts
Summary of the method: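 ICAM-1 ELISA readout 24 h after dosing, DMSO as baseline, in human dermal foreskin fibroblast cultures. Cytotoxicity checked in parallel wells by SRB staining (0.1% SRB, 10% TCA fixation, 560 nm).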

[5] = read-out: TIMP metallopeptidase inhibitor 2 (TIMP2), TIMP2 (gene 7077); assay: BSK_hDFCGF_TIMP2: BioMAP Diversity Plus: hDFCGF Assay for TIMP metallopeptidase inhibitor 2 (TIMP2) Biomarker Activity (AID 2284289); conditions: primary human foreskin fibroblasts
Summary of the method: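 Primary human foreskin fibroblasts in the hDFCGF system, dosed for 24 h; TIMP-2 level measured by ELISA, fitted in the positive direction against DMSO; cytotoxicity checked in parallel by sulforhodamine B total protein staining.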

[6] = read-out: Thrombomodulin, THBD (gene 7056); assay: BSK_LPS_Thrombomodulin: BioMAP Diversity Plus: LPS Assay for Thrombomodulin Biomarker Activity (AID 2284296); conditions: primary human HUVEC with PBMC
Summary of the method: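 Thrombomodulin on the surface of LPS-activated endothelial/PBMC co-cultures was quantified by ELISA at 24 hours post-dosing, with DMSO as baseline. Parallel SRB total-protein staining flagged overt cytotoxicity.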

CD69, CD69 (gene 969) = assay: BSK_LPS_CD69: BioMAP Diversity Plus: LPS Assay for CD69 Biomarker Activity (AID 2284303); conditions: primary human HUVEC with PBMC
Summary of the method: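 CD69 surface levels were read by ELISA after 24 h chemical treatment of an LPS-stimulated HUVEC plus PBMC co-culture; positive-direction fit against DMSO vehicle.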

[7] = IUF_NPC2c_oligodendrocyte_migration_120hr: Leibniz Research Institute for Environmental Medicine (IUF) 120-hour Neural Progenitor Cell Migration Assay for Oligodendrocyte Migration (NPC2c) (AID 2284297);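 note: O4-positive oligodendrocyte migration distance divided by radial glia migration distance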
Summary of the method: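 Human fetal neural progenitor spheres (0.3 mm) are plated on poly-D-lysine/laminin in N2 differentiation medium and exposed for 120 h, with half-medium renewal at day 3. Oligodendrocyte (O4+) migration distance comes from ICC imaging, normalised to radial glia migration.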

[8] = IUF_NPC2a_radial_glia_migration_120hr: Leibniz Research Institute for Environmental Medicine (IUF) 120-hour Neural Progenitor Cell Migration Assay for Radial Glia Migration (NPC2a) (AID 2284298)
Summary of the method: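 Human fetal-cortex neural progenitor spheres (0.3 mm) plated on poly-D-lysine/laminin in N2 differentiation medium, exposed 120 h at 37C with half-medium renewal at day 3. Radial glia migration distance (um) measured from Hoechst-stained nuclei images; DMSO baseline.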

[9] = IUF_NPC2a_radial_glia_migration_72hr: Leibniz Research Institute for Environmental Medicine (IUF) 72-hour Neural Progenitor Cell Migration Assay for Radial Glia Migration (NPC2a) (AID 2284299)
Summary of the method: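 Readout: mean of four manual brightfield measurements of radial glia migration distance (um) at 72 h. hNPC spheres (0.3 mm) exposed to 7 compound concentrations plus solvent control on PDL/laminin, 37C, 5% CO2; activity fitted relative to DMSO.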

[10] = IUF_NPC2b_neuronal_migration_120hr: Leibniz Research Institute for Environmental Medicine (IUF) 120-hour Neural Progenitor Cell Migration Assay for Neuron Migration (NPC2b) (AID 2284300)
Summary of the method: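 0.3 mm hNPC spheres on poly-D-lysine/laminin in N2 differentiation medium exposed 120 h, half-medium refresh day 3; 7 concentrations, DMSO max 0.1%. Neuron (TUBB3) distance from sphere core by ICC imaging, normalised to radial glia migration.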

[11] = IUF_NPC3_neuronal_differentiation_120hr: Leibniz Research Institute for Environmental Medicine (IUF) 120-hour Neuronal Differentiation Assay (NPC3) (AID 2284301)
Summary of the method: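 Neuronal differentiation of primary human neural progenitors measured by high-content imaging: percent TUBB3+ of Hoechst+ nuclei within migrated area at 120 h, seven-point serial dilution plus solvent control, gain or loss relative to DMSO.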

[12] = IUF_NPC4_neurite_length_120hr: Leibniz Research Institute for Environmental Medicine (IUF) 120-hour Neuronal Morphology Assay for Neurite Length (NPC4) (AID 2284302)
Summary of the method: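 Neurons from differentiating human fetal neural progenitor spheres are scored for average neurite length after five days of compound exposure. Fitting uses DMSO as negative control.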

[13] = IUF_NPC5_oligodendrocyte_differentiation_120hr: Leibniz Research Institute for Environmental Medicine (IUF) 120-hour Oligodendrocyte Differentiation Assay (NPC5) (AID 2284304; active = hit-call score of the fitted dose curve at least 0.9, where 1 is the maximum;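 note: primary human fetal neural progenitor spheres plated to migrate and differentiate; share of O4-positive cells among Hoechst nuclei found by CNN image analysis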)
Summary of the method: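 Human fetal neural progenitor spheres (0.3 mm) plated on poly-D-lysine/laminin in N2 differentiation medium and exposed for 120 h at 7 concentrations, with half-medium renewal at day 3. O4-positive cells identified by CNN, expressed as percent of Hoechst nuclei.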

[14] = IUF_NPC2-5_cytotoxicity_72hr: Cytotoxicity Assessment at 72 hours in the Leibniz Research Institute for Environmental Medicine (IUF) Neural Progenitor Cell Migration and Differentiation Assay for Cytotoxicity (NPC2-5) (AID 2284306; active = hit-call score of the fitted dose curve at least 0.9, where 1 is the maximum;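 note: LDH release into supernatant measured by resorufin fluorescence marking membrane damage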)
Summary of the method: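 Primary human neural progenitor spheres migrate and differentiate on laminin. Compound is present from the start of differentiation, with DMSO kept at or below 0.1%. At 72 h, supernatant LDH is quantified fluorometrically, with values fitted in the positive direction.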

[15] = IUF_NPC2-5_cytotoxicity_120hr: Cytotoxicity Assessment at 120 hours in the Leibniz Research Institute for Environmental Medicine (IUF) Neural Progenitor Cell Migration and Differentiation Assay (NPC2-5) (AID 2284307; active = hit-call score of the fitted dose curve at least 0.9, where 1 is the maximum)
Summary of the method: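 Human fetal (GW 16-19) neural progenitor spheres (0.3 mm) plated on poly-D-lysine/laminin in N2 differentiation medium, exposed 120 h with half-medium renewal at day 3; 7 concentrations plus solvent control, DMSO ≤0.1%. LDH release in supernatant read by resorufin fluorescence.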

[16] = IUF_NPC2-5_cell_number_120hr: Cell Number Assessment at 120 hours in the Leibniz Research Institute for Environmental Medicine (IUF) Neural Progenitor Cell Migration and Differentiation Assay (NPC2-5) (AID 2284308);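 note: count of Hoechst-stained nuclei in migration zone around plated human neural progenitor spheres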
Summary of the method: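 Human fetal neural progenitor spheres (0.3 mm) plated on poly-D-lysine/laminin in N2 differentiation medium, exposed five days across 7 concentrations with half-medium refresh at day 3. Hoechst-positive nuclei counted in migration area at 120 h, relative to DMSO.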

[17] = IUF_NPC2-5_viability_120hr: Viability Assessment at 120 hours in the Leibniz Research Institute for Environmental Medicine (IUF) Neural Progenitor Cell Migration and Differentiation Assay (NPC2-5) (AID 2284312)
Summary of the method: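 Human fetal (GW 16-19) neural progenitor spheres of 0.3 mm were plated on poly-D-lysine/laminin in N2 differentiation medium and exposed from day 0 for 120 h, with half-medium refresh at day 3. Viability was read as alamar blue resazurin-to-resorufin fluorescence against DMSO.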

[18] = CCTE_Mundy_HCI_iCellGluta_NOG_NeuriteLength: CCTE's Neurite Outgrowth Assay in iCellGluta cells for Neurite Length, Mundy Lab (AID 2284318; active = hit-call score of the fitted dose curve at least 0.9, where 1 is the maximum)
Summary of the method: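 Automated high-content imaging of betaIII-tubulin (Alexa Fluor-488) and Hoechst-stained cells gave neurite length, normalized to the DMSO baseline.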

[19] = IUF_NPC4_neurite_area_120hr: Leibniz Research Institute for Environmental Medicine (IUF) 120-hour Neuronal Morphology Assay for Neurite Area (NPC4) (AID 2284305; active = hit-call score of the fitted dose curve at least 0.9, where 1 is the maximum)
Summary of the method: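 Endpoint at 120 h: automated imaging of TUBB3/Hoechst-stained differentiating human neural progenitor spheres, neurite area per neuron from skeletonization. DMSO solvent control, not above 0.1%, set the baseline; medium was half-replaced on day 3.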

With O=C(c1ccc(O)cc1)c1ccc(O)cc1O the AC50 [1] was 20 µM (active) and 9.6 µM (active), the outcome [2] was “inactive” and the outcome [3] was “inactive”. For the same compound, the outcome [4] was “inactive”, the outcome [5] was “inactive” and the outcome [6] was “inactive”. For the same compound, the outcome (CD69, CD69 (gene 969)) was “inactive”.

In the case of CCO[Si](C)(OCC)OCC, the outcome [1] was “inactive”, the outcome [2] was “inactive” and the outcome [3] was “inactive”. For the same compound, the outcome [4] was “inactive”, the outcome [5] was “inactive” and the outcome [6] was “inactive”. For the same compound, the outcome (CD69, CD69 (gene 969)) was “inactive”.

With CO[Si](OC)(OC)c1ccccc1 the outcome [1] was “inactive”, the outcome [2] was “inactive” and the outcome [3] was “inactive”. The outcome [4] was “inactive”, the outcome [5] was “inactive” and the outcome [6] was “inactive”. The outcome (CD69, CD69 (gene 969)) was “inactive”.

In the case of C=C[Si](OC(C)=O)(OC(C)=O)OC(C)=O, the outcome [1] was “inactive”, the outcome [2] was “inactive” and the outcome [3] was “inactive”. For the same compound, the outcome [4] was “inactive”, the outcome [5] was “inactive” and the outcome [6] was “inactive”. For the same compound, the outcome (CD69, CD69 (gene 969)) was “inactive”.

With O=C1CCCN1CCO the outcome [1] was “inactive”, the outcome [2] was “inactive” and the outcome [3] was “inactive”. For the same compound, the outcome [4] was “inactive”, the outcome [5] was “inactive” and the outcome [6] was “inactive”. For the same compound, the outcome (CD69, CD69 (gene 969)) was “inactive”.

For CCOC(=O)c1ccccc1C(=C1C=C(Br)C(=O)C(Br)=C1)c1cc(Br)c(O)c(Br)c1, the AC50 [1] was 4.52 µM (active) and 2.5 µM (active), the outcome [2] was “inactive” and the AC50 [3] was 3.51 µM (active) and 3.62 µM (active). The AC50 [4] was 4.29 µM (active) and 4.91 µM (active), the AC50 [5] was 3.49 µM (active) and 3.46 µM (active) and the AC50 [6] was 10.3 µM (active). For the same compound, the outcome [6] was “inactive” and the AC50 (CD69, CD69 (gene 969)) was 8.66 µM (active) and 7.45 µM (active).

For CC1(C)S[C@@H]2[C@H](NC(=O)COc3ccccc3)C(=O)N2[C@H]1C(=O)O, the outcome [7] was “inactive”, the outcome [8] was “inactive” and the outcome [9] was “inactive”. For the same compound, the outcome [10] was “inactive”, the outcome [11] was “inactive” and the outcome [12] was “inactive”. For the same compound, the outcome [13] was “inactive”, the outcome [14] was “inactive” and the outcome [15] was “inactive”. The outcome [16] was “inactive”, the outcome [17] was “inactive” and the outcome [18] was “inactive”.

In the case of N[C@H]1C(O)O[C@H](CO)[C@H](O)[C@@H]1O (some centres undefined), the outcome [18] was “inactive”.

For Nc1ncn([C@@H]2O[C@H](CO)[C@@H](O)[C@H]2O)c(=O)n1, the outcome [7] was “inactive”, the outcome [8] was “inactive” and the outcome [9] was “inactive”. For the same compound, the outcome [10] was “inactive”, the outcome [11] was “inactive” and the outcome [12] was “inactive”. The outcome [19] was “inactive”, the outcome [14] was “inactive” and the outcome [15] was “inactive”. For the same compound, the outcome [16] was “inactive”, the outcome [17] was “inactive” and the AC50 [18] was 7.87 µM (active).

With CN1C(=O)N(C)C(O)C1O (centres undefined) the outcome [1] was “inactive”, the outcome [2] was “inactive” and the outcome [3] was “inactive”. The outcome [4] was “inactive”, the outcome [5] was “inactive” and the outcome [6] was “inactive”. For the same compound, the outcome (CD69, CD69 (gene 969)) was “inactive”.

With CCCCC(CC)COCC1CO1 (centres undefined) the outcome [1] was “inactive”, the outcome [2] was “inactive” and the outcome [3] was “inactive”. The outcome [4] was “inactive”, the outcome [5] was “inactive” and the outcome [6] was “inactive”. For the same compound, the outcome (CD69, CD69 (gene 969)) was “inactive”.

In the case of Nc1ccc(N)c(Cl)c1, the AC50 [1] was 15.2 µM (active) and 7.82 µM (active), the outcome [2] was “inactive” and the AC50 [3] was 28.9 µM (active). The outcome [4] was “inactive”, the AC50 [5] was 28.1 µM (active) and 28.9 µM (active) and the outcome [6] was “inactive”. For the same compound, the AC50 (CD69, CD69 (gene 969)) was 4.71 µM (active) and 1.81 µM (active).
